Tgondii IFNg: blocks Toxoplasma gondii growth in the presence of IFN-gamma | 3.8% of 69,000 active | activity change, negative = inhibition, % (concentration not given with the values) | Toxoplasma gondii growth in IFN-gamma-treated host cells; stronger effect = lower value; in the data active = activity change below about -70%, passing the limit was not always enough;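 note: host cells are HeLa cells infected with Toxoplasma gondii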
Numbers stand for hits; – = inactive; ! = not active in a repeat. Many of the other results were omitted from the sample, so hits are more common in it than they were.

SMILES | Tgondii IFNg
CC(CNC(=O)c1cc(=O)c2ccccc2[nH]1)Oc1cccnc1 (configuration not stated) | –
COc1ccc(CCN2C[C@@H]3CCN(C(=O)c4cnc(C)cn4)CC[C@H]3S2(=O)=O)cc1 | –
Fc1cnc(NC2COC3(CCCN(CC4CCOCC4)C3)C2)nc1 (configuration not stated) | –
CN1CCN(c2cc(C(=O)NCCS(=O)(=O)c3ccc(F)cc3)ccn2)CC1 | –
O=C(Cc1cccnc1)N1[C@@H](CO)[C@@H](c2ccccc2)[C@@H]1CNCC1CCC1 | –
Cc1noc(C)c1-n1sc(=O)n(-c2ccc(F)cc2)c1=O | –
O=C(c1cncc(-c2ccnc3[nH]ccc23)n1)N1CCCCC1 | –
C=CCN1C(=O)CCC12CCCN(S(=O)(=O)c1cccs1)CC2 (configuration not stated) | –
COc1cccc(Cn2c(C)c(CNCCc3c[nH]c4ccccc34)c(C(=O)O)c2C)c1 | –
O=C(NCc1cccc(F)c1)Nc1ccc(-c2nc(-c3ccccc3)co2)cc1 | –
O=C(Sc1cccs1)C1COc2ccccc2O1 (configuration not stated) | –
COc1ccc(CN2CCc3nc(SCc4nc(-c5ccc(C)cc5)oc4C)[nH]c(=O)c3C2)cc1 | –
c1coc(CN(Cc2ccsc2)Cc2cnc[nH]2)c1 | –
Cc1nc(CC(=O)N2CCC(c3ccccc3C(=O)O)C2)cs1 (configuration not stated) | –
CCOC(=O)c1c(NC(=O)c2c(C)nn(-c3ccccc3)c2Cl)sc(C)c1C | –
COc1cccc(-c2nccc(C3CCCN3C(=O)c3ccc4ncccc4c3)n2)c1 (configuration not stated) | –
C[C@@H]1CN([C@H](C)CO)C(=O)c2cc(NS(=O)(=O)c3ccc(Cl)cc3)ccc2O[C@@H](C)CCCCO[C@@H]1CN(C)Cc1ccncc1 | -112
CC(=O)Nc1cccc(-c2cc(C(F)(F)F)cc3[nH]cnc23)c1 | -77.3
CN(C)CCN(Cc1ccsc1)C(=O)C1CCCN(C(N)=O)C1 (configuration not stated) | –
Cc1nnc(NC(=O)C2CC(=O)N(CCc3c[nH]c4ccc(Cl)cc34)C2)s1 (configuration not stated) | –
Cc1nn(Cc2nc(-c3ccc(NC(=O)c4cc(F)cc(F)c4)cc3)oc2C)c(C)c1C | –
COc1cccc(-n2c(=O)c(C(=O)NCc3cc(F)cc(F)c3)c(O)c3cccnc32)c1 | -101
CC(=O)Nc1nonc1-c1ccccc1 | –
COC(=O)c1cc(NC(=O)C2=C(C)C(=O)OC23CCN(Cc2ccccc2)CC3)cc(C(=O)OC)c1 | –
CCOC(=O)c1cccnc1-c1cccc(NC(C)=O)c1 | –
SMILES | Tgondii IFNg
O=C(CSc1nc2ccccc2o1)c1ccc2c(c1)OCCO2 | –
CN1CC(=O)N(c2ccsc2)CC12CCN(C(=O)Nc1ccccc1F)C2 (configuration not stated) | -101
Nc1nnc(Sc2nc3c(Cl)cc(Cl)cc3s2)s1 | -85.4
CCN(C)Cc1ccc(-c2nc(-c3ccncc3)cc(=O)[nH]2)cc1 | –
O=C(Oc1ccc2oc(=O)sc2c1)c1ccccc1Cl | –
C=C[C@H]1CN2CC[C@H]1C[C@H]2[C@H](O)c1ccnc2ccc(OC)cc12 | -85
Cc1nc(-n2cnnc2)ccc1-c1ccc(C(N)=O)cc1 | –
COc1ccccc1OCC(=O)NCCc1csc(-c2cccc(F)c2)n1 | –
COc1ccc(-c2nc(N3CCN(C4CCCCC4)CC3)c3ccccc3n2)cc1 | –
O=C(NCCc1csc(-c2ccc(F)cc2)n1)c1ccccc1F | –
CCOc1ccc(-c2ccccc2NC(=O)C2CC2)cc1 | –
CC(C)(C)CC(C)(C)c1ccc(OCCOCC[N+](C)(C)Cc2ccccc2)cc1 | -78!
Cc1cc(C)n(Cc2nc(-c3ccc(NC(=O)c4cccc(Cl)c4)cc3)oc2C)n1 | –
Cc1oc(-c2ccccc2)nc1Cc1noc(-c2ccncc2)n1 | –
COc1ccc2c(c1)c(=O)oc1cc3occ(C(C)(C)C)c3cc12 | –
COc1cccc(-c2nnc(NC(=O)CN3CC(C)OC(C)C3)s2)c1OC (configuration not stated) | –
Cc1ccc(C)c(NC(=O)c2c(O)c3cccnc3n(-c3cccc(F)c3)c2=O)c1 | –
CCOC(=O)C1CCC(CNC(=O)N2CCC3(CC2)c2cccn2-c2ccc(C)cc2N3CC)CC1 (configuration not stated) | –
Nc1nc(N)c(Cc2ccccc2)cc1Cc1ccccc1 | –
Fc1ccccc1CSc1nc(NCc2ccc(Cl)cc2)c2ccccc2n1 | –
CC(C)C(=O)N1CCC(O)(Cn2cnc3ccccc3c2=O)CC1 | –
CC(C)CN1C(=O)CCc2cc(NC(=O)c3ccc4c(c3)OCO4)ccc21 | -76.7
COCC(=O)N1CCC(c2nc3ccc(Nc4ccccc4)cn3n2)CC1 | –
Cc1cnc(C)c(N2CCN(Cc3ccc4c(C)cc(=O)oc4c3)CC2)n1 | –
O=c1[nH]cc(Nc2ccccc2)c(=O)[nH]1 | –
SMILES | Tgondii IFNg
CNCCn1c(=O)c2cc(OC)c(OC)cc2c2cnc3cc4c(cc3c21)OCO4 | -80
CCN1C(=O)CCc2cc(NC(=O)c3ccc4c(c3)OCO4)ccc21 | -86.7
Fc1cnc(N2CCO[C@@H]3[C@H]2CC[C@H]3OCc2ccccn2)nc1 | –
Nc1nc(Nc2ccccc2)nc2c1ncn2C1OC(CO)C(O)C1O (configuration not stated) | –
CCN1c2cc(C)ccc2-n2cccc2C12CCN(S(=O)(=O)c1cc(Cl)ccc1OC)CC2 | -106
Cc1ccc(-c2nc3cnccn3c2NCCC(=O)NC2CCN(C)CC2)cc1 | –
Cc1ccc(N2CC3(CCN(C(=O)Nc4ccc(F)cc4)C3)CC2=O)cc1 (configuration not stated) | –
COc1ccccc1N1CCN(C(=O)c2cccs2)CC1 | –

Screening results as filed in PubChem.
